The results in this text go back to PubChem BioAssay (NCI).

Several values for one entry are separate records, joined by “and”; a condition that tells them apart may be missing. Equal values may be shown once. About 83,000 compounds went through this panel and 20% of them were active in at least one assay; those are over-represented in the sample as a whole.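 Treatment: one concentration, 48 hours, 96-well format. Scoring: percent growth, with anything below 10 considered active.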 Values without a mark were called inactive. Activity calls are given as the source filed them.

Test systems include T-47D breast; BT-549 breast; MDA-MB-435 melanoma; SW-620 colon; MCF7 breast; HCT-116 colon; HCC-2998 colon; KM12 colon; MDA-MB-468 breast.
Holding throughout (assay): NCI-60 one-dose screen, 48 h (100 = growth as untreated, 0 = no growth, -100 = all killed)
What all share (conditions): 10 µM unless noted

In the case of `COc1ccc(N=Nc2c(N)nn3c(-c4ccc([N+](=O)[O-])cc4)ccnc23)cc1`, the growth was 81.6% with T-47D breast; 94% with BT-549 breast; 107% in the assay on MDA-MB-435 melanoma; 98.4% with SW-620 colon; 95.3% in the assay with MCF7 breast; 97.9% with HCT-116 colon. For the same compound, the growth is 113% in the assay with HCC-2998 colon, 102% in the assay with KM12 colon and 105% in the assay with MDA-MB-468 breast.

As for `COc1ccc2[nH]c(=O)cc(-n3ncc(C(=O)/C=C/c4cc(OC)c(OC)c(OC)c4)c3C)c2c1`, the growth in the assay on T-47D breast is 5.38% (active); in the assay on BT-549 breast it was -57.2% (active); in the assay on MDA-MB-435 melanoma, 1.51% (active); in the assay with SW-620 colon it was -51.9% (active); in the assay with MCF7 breast it was 1.39% (active); in the assay on HCT-116 colon, -52.9% (active). Moreover, the growth was -93.9% (active) in the assay on HCC-2998 colon, -37.2% (active) in the assay with KM12 colon and -71.1% (active) in the assay with MDA-MB-468 breast.

On to `Cc1cccc(-c2ccccc2Oc2ccc3nnc(Cl)n3n2)c1`, for which the growth in the assay with T-47D breast is 111%; in the assay on BT-549 breast, 99.8%; with MDA-MB-435 melanoma, 105%; with SW-620 colon, 101%; with MCF7 breast, 95%; in the assay with HCT-116 colon, 104%. Also, the growth with HCC-2998 colon is 105%; in the assay with KM12 colon, 106%; with MDA-MB-468 breast, 98.3%.

On to `COc1ccc(/C=C/c2nc3ccccc3c(=O)n2CC(=O)Nc2ccccc2)cc1`, for which the growth is -20.4% (active) in the assay on T-47D breast; 98.5% in the assay with BT-549 breast; 85.2% in the assay with MDA-MB-435 melanoma; 61.6% with SW-620 colon; 54.9% in the assay on MCF7 breast; 21% in the assay on HCT-116 colon. The growth is 80.2% with HCC-2998 colon, 66.9% in the assay on KM12 colon and 55.7% with MDA-MB-468 breast.

On to `CN(C)c1nc(NCCNS(=O)(=O)c2ccc(C(=O)/C=C/c3ccccc3)cc2)nc(N2CCOCC2)n1`, for which the growth with T-47D breast is 73.1%; in the assay on BT-549 breast, 94.3%; in the assay on MDA-MB-435 melanoma, 83.3%; in the assay on SW-620 colon it was -11.3% (active); with MCF7 breast, -4.51% (active); in the assay with HCT-116 colon, -28.5% (active). Further, the growth in the assay with HCC-2998 colon is 89.4%; in the assay with KM12 colon, -11.1% (active); in the assay on MDA-MB-468 breast, 52.1%.

In the case of `Cc1ccc2nc(NC(=O)Nc3cccc(Cl)c3)sc2c1`, the growth is 98.5% in the assay with T-47D breast; 121% with BT-549 breast; 105% in the assay with MDA-MB-435 melanoma; 106% with SW-620 colon; 66.8% in the assay on MCF7 breast; 94.7% in the assay with HCT-116 colon. Besides, the values for the growth with HCC-2998 colon, in the assay on KM12 colon and in the assay with MDA-MB-468 breast were 122%, 98.6% and 93.8%, respectively.

As for `COc1ccc([C@H]2C(C(=O)c3ccc(Cl)cc3)C3(N[C@@H]2c2ccccc2)C(=O)Nc2ccccc23)cc1` (some centres undefined), the growth is 16.8% in the assay on T-47D breast; 84.3% in the assay with BT-549 breast; 23.4% with MDA-MB-435 melanoma; 34.7% in the assay with SW-620 colon; 7.51% (active) with MCF7 breast; 26.1% in the assay on HCT-116 colon. Also, the growth with HCC-2998 colon was 13.7%; in the assay with KM12 colon it was 15.5%; in the assay on MDA-MB-468 breast it was 28.5%.

For the compound `O=C(CSc1nc2ccccc2c(=O)[nH]1)NNC(=O)c1ccccc1Cl`, the growth in the assay with T-47D breast is 92.4%; in the assay with BT-549 breast it was 160%; in the assay with MDA-MB-435 melanoma, 101%; with SW-620 colon, 104%; in the assay on MCF7 breast, 93.4%; in the assay with HCT-116 colon, 109%. Further, the values for the growth in the assay with HCC-2998 colon, with KM12 colon and in the assay on MDA-MB-468 breast were 113%, 101% and 137%, respectively.

For `Cc1ccc(N=Nc2c(N)nn3c(-c4cc5ccccc5oc4=O)ccnc23)cc1`, the growth in the assay on T-47D breast is 55.7%; with BT-549 breast, 74.5%; in the assay on MDA-MB-435 melanoma, 55.9%; in the assay with SW-620 colon, 30.7%; with MCF7 breast it was 26.6%; with HCT-116 colon, 11.1%. In addition, the growth with HCC-2998 colon is -21.1% (active); in the assay with KM12 colon, 31.3%; with MDA-MB-468 breast it was 14.9%.

`COc1ccc(C(=O)C[n+]2cccc3c4ccccc4ccc32)cc1`: the growth in the assay on T-47D breast is 38.2%; in the assay with BT-549 breast it was 33.2%; in the assay on MDA-MB-435 melanoma, 37.5%; in the assay with SW-620 colon, 36.4%; in the assay with MCF7 breast, 18.1%; with HCT-116 colon it was 29.8%. Further, the growth with HCC-2998 colon was 48.5%; in the assay with KM12 colon it was 34.9%; in the assay on MDA-MB-468 breast, 2.93% (active).

As to `O=C(NNC(=O)c1ccc(OCc2nc3ccc(Cl)cc3[nH]2)cc1)Nc1ccc(Cl)c(C(F)(F)F)c1`, the growth with T-47D breast is 16.4%; with BT-549 breast it was 64.7%; in the assay on MDA-MB-435 melanoma, 51.4%; with SW-620 colon it was 65%; with MCF7 breast, 49.5%; with HCT-116 colon it was 4.53% (active). The growth with HCC-2998 colon was 73.9%; in the assay on KM12 colon, 49.1%; in the assay on MDA-MB-468 breast it was 22.4%.

For `CN(C)C(=O)c1cc(-c2ccc3ncnc(N4CCc5cc(F)c(Cl)cc54)c3c2)cnc1N`, the growth was -59.1% (active) in the assay on T-47D breast; -82.9% (active) in the assay on BT-549 breast; -58.5% (active) in the assay on MDA-MB-435 melanoma; -51.8% (active) with SW-620 colon; -59.9% (active) in the assay on MCF7 breast; -97.4% (active) in the assay on HCT-116 colon. For the same compound, the growth in the assay with HCC-2998 colon was -82.2% (active); in the assay on KM12 colon, -58.3% (active); in the assay on MDA-MB-468 breast, -80.4% (active).

As to `Fc1ccc(Nc2nnc(-c3c[nH]c4ccccc34)o2)cc1`, the growth is 47.2% in the assay on T-47D breast; 67.3% with BT-549 breast; 89.8% in the assay on MDA-MB-435 melanoma; 100% with SW-620 colon; 49.9% in the assay on MCF7 breast; 90.3% with HCT-116 colon. The figures for the growth in the assay with HCC-2998 colon, in the assay on KM12 colon and in the assay with MDA-MB-468 breast were 98.5%, 64.4% and 32.6%, respectively.

Take `CCCCNC(=S)Nc1ccc(OCc2nc3ccc(Cl)cc3[nH]2)cc1`: the growth is 22.2% in the assay on T-47D breast; 31.7% in the assay on BT-549 breast; 29.4% in the assay on MDA-MB-435 melanoma; 21.8% in the assay on SW-620 colon; 6.29% (active) in the assay with MCF7 breast; 11.2% in the assay on HCT-116 colon. Moreover, the growth in the assay on HCC-2998 colon was 3.65% (active); with KM12 colon, 29.3%; with MDA-MB-468 breast, 3.25% (active).

In the case of `Cn1ncc2c(N)nc(Oc3ccccc3-c3ccccc3)nc21`, the growth in the assay with T-47D breast is 31.9%; in the assay with BT-549 breast it was -1.44% (active); in the assay on MDA-MB-435 melanoma, -38.2% (active); in the assay on SW-620 colon, 25.2%; in the assay on MCF7 breast, 9.1% (active); in the assay on HCT-116 colon it was 15.6%. Also, the growth with HCC-2998 colon was 62.2%; in the assay with KM12 colon, 24%; in the assay with MDA-MB-468 breast, -24.1% (active).

On to `O=C(NC(=S)N1CCN(c2ncnc3c2cnn3-c2ccccc2)CC1)c1ccc(F)cc1`, for which the growth with T-47D breast was 66.6%; with BT-549 breast, 86.2%; with MDA-MB-435 melanoma it was 77.2%; with SW-620 colon it was 76.6%; in the assay with MCF7 breast it was 52.4%; in the assay with HCT-116 colon, 55.1%. Moreover, the growth with HCC-2998 colon was 99.1%; in the assay with KM12 colon, 79.7%; with MDA-MB-468 breast, 66.7%.

With `Nc1nn2c(-c3cc4ccccc4oc3=O)ccnc2c1N=Nc1ccccc1`, the growth was 85.9% with T-47D breast; 29.5% in the assay with BT-549 breast; 107% in the assay with MDA-MB-435 melanoma; 93% in the assay on SW-620 colon; 52.7% with MCF7 breast; 6.75% (active) in the assay on HCT-116 colon. Also, the growth is 105% in the assay with HCC-2998 colon, 92% in the assay on KM12 colon and 78.3% in the assay on MDA-MB-468 breast.

For the compound `NC1(c2ccc(-c3ccc4ncnc(NCc5ccccc5)c4c3)cn2)COC1`, the growth is 108% and 107% in the assay on T-47D breast; 109% and 106% with BT-549 breast; 106% and 107% in the assay with MDA-MB-435 melanoma; 114% and 106% with SW-620 colon; 102% and 99.5% with MCF7 breast; 109% and 116% in the assay with HCT-116 colon. Further, the growth in the assay with HCC-2998 colon was 117% and 113%; with KM12 colon it was 101% and 88.5%; with MDA-MB-468 breast it was 102% and 103%.

As to `COc1ccc2c(c1)C(=O)N(C)C2C1c2c(cc3c(c2OC)OCO3)CCN1C` (centres undefined), the growth is 56.3% with T-47D breast; 68.5% in the assay on BT-549 breast; -21.1% (active) in the assay with MDA-MB-435 melanoma; 23.9% in the assay on SW-620 colon; 14.7% in the assay with MCF7 breast; 27.5% in the assay with HCT-116 colon. The growth in the assay with HCC-2998 colon was 63.2%; in the assay on KM12 colon it was 15.9%; in the assay on MDA-MB-468 breast it was 8.46% (active).

For the compound `O=C(CSc1nnc(-c2ccc(-c3nc4ccc(Cl)cc4[nH]3)cc2)o1)Nc1ccc(Cl)cc1`, the growth in the assay with T-47D breast was 47.5%; in the assay with BT-549 breast, -9.75% (active); with MDA-MB-435 melanoma it was 8.45% (active); with SW-620 colon, 4.33% (active); in the assay on MCF7 breast, 19.1%; in the assay with HCT-116 colon it was 5.5% (active). Moreover, the growth in the assay with HCC-2998 colon is 67%; in the assay on KM12 colon it was 18.8%; with MDA-MB-468 breast it was 72.4%.

`Nc1cccc(-n2c(COc3ccc(I)cc3)nc3ccccc32)c1`: the growth in the assay on T-47D breast is 54.6% and 99.2%; in the assay on BT-549 breast it was 92.6% and 99.7%; in the assay on MDA-MB-435 melanoma, 95.9% and 99.7%; with SW-620 colon it was 86.3% and 104%; in the assay with MCF7 breast it was 67.9% and 98.9%; in the assay on HCT-116 colon, 76% and 102%. The growth with HCC-2998 colon is 118% and 113%; with KM12 colon it was 87.9% and 99.6%; in the assay with MDA-MB-468 breast it was 72.2% and 102%.
